Bioassay records as filed in PubChem.
ssDAF-12 act = activators of S. stercoralis DAF-12 nuclear receptor; activation, % at 6.8 µM; HEK293 ssDAF-12/GRIP1 lit1-tk-luc reporter, luminescence; % of 3 µM dafachronic acid response; 370,000 compounds, 1% hits; AID 652126;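 active = activation above the mean over all tested compounds plus 3 SD, cut at about 0.9% in these data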;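 note: 0% = DMSO-only wells and 100% = 3 µM delta7-dafachronic acid wells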
DAX1 inh-1 = DAX1 (NR0B1) inhibition, primary screen; HEK293T StAR-luciferase reporter, SF-1/DAX-1 repression relief; inhibition, % at 6.8 µM; 370,000 compounds, 1.1% hits;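 active = inhibition above the mean over all tested compounds plus 3 SD, cut at about 3.6% in these data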;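 note: 0% = DAX-1 cells with DMSO and 100% = cells lacking DAX-1 with DMSO; higher inhibition means more luminescence from relief of DAX-1 repression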
hcDAF12 agonist = activates DAF-12 receptor from parasite H. contortus; HEK293 hcDAF-12 lit1-tk-luc reporter, luminescence; 0% DMSO, 100% Δ7-dafachronic acid; AID 652067; activation, % at 6.8 µM; 370,000 compounds, 1.4% hits;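 active = activation above the mean of all tested compounds plus 3 SD, cut at about 5.5% in these data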;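 note: 100% = response to 3 µM Δ7-dafachronic acid high control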
DAX1 inh-2 = inhibits human nuclear receptor DAX1. P51843. HEK293 Gal4-DAX1 luciferase reporter, luminescence. inhibition, % at 6.75 µM. 340,000 compounds, 0.99% hits. AID 504766;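 active = inhibition above the mean over all tested compounds plus 3 SD, cut at about 4.2% in these data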;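 note: 0% = DAX1-transfected cells with DMSO and 100% = empty-vector control cells with DMSO; inhibition shows as a rise in luminescence from relieved DAX1 repression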
Target sequence (P51843 207-470 limits assumed): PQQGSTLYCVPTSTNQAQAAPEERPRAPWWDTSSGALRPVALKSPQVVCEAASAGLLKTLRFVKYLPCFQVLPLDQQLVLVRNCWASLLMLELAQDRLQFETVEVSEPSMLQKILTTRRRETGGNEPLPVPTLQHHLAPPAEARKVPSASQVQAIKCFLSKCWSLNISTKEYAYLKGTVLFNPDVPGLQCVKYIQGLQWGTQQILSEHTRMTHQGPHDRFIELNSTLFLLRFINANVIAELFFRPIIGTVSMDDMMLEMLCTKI
hgDAF-12 ag = activates the H. glycines DAF-12 receptor ligand-binding domain | 370,000 compounds, 1.8% hits | activation, % at 6.8 µM | HEK293 GAL4-hgDAF12 UAS-luciferase reporter, agonist luminescence; normalized to butyrate control | AID 687014;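 active = activation above a cutoff set at the mean of all screened compounds plus 3 SD, cut at about 10% in these data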;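 note: 0% = DMSO wells and 100% = sodium butyrate wells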
* = called active by the depositor. Rows were chosen to be rich in hits. Some 4.1% of all compounds tested hit in one or more screens of this group.

Screening COc1cc(NC(=O)C/C(C)=N/NC(=O)Cc2ccccc2)c(OC)cc1Cl returned ssDAF-12 act -1, DAX1 inh-1 -1, hcDAF12 agonist 4, DAX1 inh-2 -1 and hgDAF-12 ag 1.
`Cn1cccc1C(=O)C(=O)Nc1ccccc1C(F)(F)F` gave ssDAF-12 act -1, DAX1 inh-1 2, hcDAF12 agonist 0, DAX1 inh-2 4.4* and hgDAF-12 ag 4.
For CC(C)(C)N=Cc1cc(-c2ccccc2)sc1O the results were ssDAF-12 act 0, DAX1 inh-1 2, hcDAF12 agonist 1, DAX1 inh-2 2 and hgDAF-12 ag 12*.
COc1ccc(-n2c(SCC(=O)NC3CCCCCC3)nnc2-c2ccncc2)cc1 was read as ssDAF-12 act -1, DAX1 inh-1 0, hcDAF12 agonist -1 and hgDAF-12 ag 1.
Screening COc1ccc(C(=O)OC(C)C(=O)NCC2CCCCC2)cc1S(=O)(=O)N1CCOCC1 (centres undefined) returned ssDAF-12 act -2, DAX1 inh-1 -2, hcDAF12 agonist -1, DAX1 inh-2 1 and hgDAF-12 ag -2.
Screening CC(Nc1nc(-c2ccccc2O)nc2ccccc12)c1ccccc1 (centres undefined) returned ssDAF-12 act 1, DAX1 inh-1 2, hcDAF12 agonist 4, DAX1 inh-2 1 and hgDAF-12 ag 10.
Screening CCOC(=O)c1sc2nc3c(cc2c1N)COC(C(C)C)C3 (centres undefined) returned ssDAF-12 act -1, DAX1 inh-1 2, hcDAF12 agonist 0, DAX1 inh-2 4.3* and hgDAF-12 ag 3.
`Cc1ncoc1C(=O)N1CCc2c([nH]c3ccccc23)C1C1CCCCC1` (centres undefined) gave ssDAF-12 act 1, DAX1 inh-1 1, hcDAF12 agonist 6.1*, DAX1 inh-2 -1 and hgDAF-12 ag 8.
Screening O=C(NC(=S)Nc1ccc(N2CCCCC2)cc1)c1ccco1 returned ssDAF-12 act 0, DAX1 inh-1 3, hcDAF12 agonist 5, DAX1 inh-2 3 and hgDAF-12 ag 13*.
For CCCSc1nnc(NC(=O)c2ccco2)s1 the results were ssDAF-12 act -1, DAX1 inh-1 3, hcDAF12 agonist 2, DAX1 inh-2 6.1* and hgDAF-12 ag 5.
For Fc1cccc(Cc2c(-c3cccc(Br)c3)nc3ccc(Cl)cn23)c1 the results were ssDAF-12 act 0, DAX1 inh-1 2, hcDAF12 agonist 1 and hgDAF-12 ag 5.
`COc1ccc(NC(=O)c2ccc(C)cc2)c(OC)c1` gave ssDAF-12 act 0, DAX1 inh-1 1, hcDAF12 agonist 4, DAX1 inh-2 1 and hgDAF-12 ag 12*.
For CC(C)C(=O)Nc1ccc(Nc2ccccc2)cc1 the results were ssDAF-12 act -1, DAX1 inh-1 0, hcDAF12 agonist -2, DAX1 inh-2 -1 and hgDAF-12 ag 9.
O=c1[nH]c(-c2ccco2)nc2sc3c(c12)CCCC3 was read as ssDAF-12 act 1, DAX1 inh-1 3, hcDAF12 agonist 2, DAX1 inh-2 2 and hgDAF-12 ag 13*.
C=CCn1c(O)c(N=NC(=O)OCC)c2ccccc21 was read as ssDAF-12 act -1, DAX1 inh-1 0, hcDAF12 agonist -2, DAX1 inh-2 -1 and hgDAF-12 ag -3.
O=C(Nc1ccccc1F)c1ccc(CSc2ccccc2)o1 was read as ssDAF-12 act 0, DAX1 inh-1 0, hcDAF12 agonist 0, DAX1 inh-2 0 and hgDAF-12 ag 9.
Screening Cc1ccc(C(=O)N2CCC(C(=O)NC3CCCC3)CC2)cc1 returned ssDAF-12 act 0, DAX1 inh-1 0, hcDAF12 agonist 0, DAX1 inh-2 4.3* and hgDAF-12 ag -1.
O=C(N/N=C/C=C/c1ccccc1)c1ccncc1 was read as ssDAF-12 act -1, DAX1 inh-1 1, hcDAF12 agonist 1, DAX1 inh-2 2 and hgDAF-12 ag 3.
`O=C(NCc1ccccc1)C1CC(=O)N(c2ccc(OCC(=O)N3CCOCC3)cc2)C1` (centres undefined) gave ssDAF-12 act -1, DAX1 inh-1 0, hcDAF12 agonist -2, DAX1 inh-2 2 and hgDAF-12 ag 0.
`CC(C)(C)c1ccc(C(=O)NCC(=O)N2CCCC2)cc1` gave ssDAF-12 act -1, DAX1 inh-1 1, hcDAF12 agonist 2, DAX1 inh-2 0 and hgDAF-12 ag 2.
`COc1ccc(-c2nc(SC)n(S(=O)(=O)c3ccccc3)n2)cc1` gave ssDAF-12 act 1.0*, DAX1 inh-1 1, hcDAF12 agonist 0, DAX1 inh-2 0 and hgDAF-12 ag 5.
Screening COc1ccc(C2C(C(C)=O)=C(O)C(=O)N2c2ccc(C)cc2)cc1 (centres undefined) returned ssDAF-12 act 0, DAX1 inh-1 1, hcDAF12 agonist 0, DAX1 inh-2 4.5* and hgDAF-12 ag 4.
Cc1cccc(C(=O)N/N=C2/SCC(=O)N2Cc2ccccc2)c1 was read as ssDAF-12 act -1, DAX1 inh-1 1, hcDAF12 agonist 0, DAX1 inh-2 0 and hgDAF-12 ag -2.
CCOc1ccccc1NC(=S)N(CCC(C)C)C1CCN(C(C)=O)CC1 was read as ssDAF-12 act -1, DAX1 inh-1 0, hcDAF12 agonist 1, DAX1 inh-2 4.7* and hgDAF-12 ag 2.
Screening CSc1cccc(NC(=O)/C=C/c2ccccc2)c1 returned ssDAF-12 act 0, DAX1 inh-1 1, hcDAF12 agonist 1, DAX1 inh-2 1 and hgDAF-12 ag 10.
`N#C/C(=C\Nc1ccc2cn[nH]c2c1)c1nc(-c2ccccc2)cs1` gave ssDAF-12 act -1, DAX1 inh-1 -1, hcDAF12 agonist 0, DAX1 inh-2 -1 and hgDAF-12 ag -1.
`COc1ccccc1NC(=O)Nc1ccc2c(c1)OCCO2` gave ssDAF-12 act 0, DAX1 inh-1 2, hcDAF12 agonist 1, DAX1 inh-2 8.0* and hgDAF-12 ag 13*.
For CC(=O)Cn1cnc2c(cnn2-c2ccc(F)cc2)c1=O the results were ssDAF-12 act 1.0*, DAX1 inh-1 2, hcDAF12 agonist -1, DAX1 inh-2 1 and hgDAF-12 ag 4.
Nc1nc(-c2cccc(F)c2)cs1 was read as ssDAF-12 act 0.9*, DAX1 inh-1 1, hcDAF12 agonist 3, DAX1 inh-2 5.2* and hgDAF-12 ag 5.
O=S1(=O)c2c(cccc2N2CC[C@@H](O)C2)O[C@H]2CCN1C2 was read as ssDAF-12 act -2, DAX1 inh-1 0, hcDAF12 agonist 0 and hgDAF-12 ag 0.
`O=C(Cc1ccccc1[N+](=O)[O-])NCCc1ccc(F)cc1` gave ssDAF-12 act 5.1*, DAX1 inh-1 0, hcDAF12 agonist 1, DAX1 inh-2 1 and hgDAF-12 ag 0.
